Screening results as filed in PubChem.
Compounds with a hit are over-represented: about 19% of the library has one in this group of screens.
BCR signal inh: chronic active BCR signaling inhibition. ABC-DLBCL IkBa-CBG/CBR reporter, luminescence ratio, 4 h. Potency, µM (top dose mostly 46.1 µM), for inactives: at the highest dose activity change, negative = inhibition, usual class: inhibitors. 340,000 compounds, 0.05% hits. AID 493014; active = well fitted inhibition curve with a large enough effect in the signal ratio, with a control signal flat, not every such curve was filed as active; inconclusive = small, poorly fitted or top-dose-only effect, or effect the other way, or a change in a side signal; the % refers to the signal ratio;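 note: potency is the fitted concentration of half-maximal effect; plate controls were basal doxycycline-induced cells for no effect and cells given 10 µM MG132 for full effect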
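Compounds up to 46 uM were incubated four hours with TMD8 cells whose green CBG68 luciferase is fused to IkappaBalpha; red CBR luminescence normalised the signal, and concentration-effect curves were fitted to fusion, red and ratio data.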
MCF10A rerep: inducers of DNA re-replication in MCF 10A breast cells | Potency, µM (series often up to 46.1 µM), for the others: top-dose activity, positive = re-replication, most hits filed as activators | MCF 10A DNA re-replication, Hoechst nuclear intensity, 48 h | AID 624296 | 350,000 compounds, 2.9% hits; note: potency is the fitted concentration of half-maximal effect; % of control where 0% means no effect; nearly all actives have a fitted effect of over 50% in size
TDP1 cell noCPT: qHTS for Inhibitors of human tyrosyl-DNA phosphodiesterase 1 (TDP1): qHTS in cells in absence of CPT; 420,000 compounds, 15% hits; DT40 Tdp1-/- hTDP1 cells, no CPT, ATP luminescence, 48 h; Potency, µM (top dose mostly 46.2 µM), for the others: top-dose activity change, negative = growth inhibition, usual class: inhibitors; note: potency is the fitted concentration of half-maximal effect; % is set by controls: 0 for no effect and ±100 for the full control effect; nearly all actives have a fitted effect of over 55% in size
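No-CPT arm: Tdp1-/-;hTDP1 DT40 cells (400/well) plus compounds, incubated ≥48 hr at 37 °C. Readout CellTiter-Glo luminescence.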
TDP1 cell CPT: DT40-hTDP1 cell growth loss with CPT; chicken DT40 Tdp1-/-;hTDP1 cells + 20 nM CPT, ATP luminescence, 48 h; 420,000 compounds, 12% hits; Potency, µM (highest dose often 46.2 µM), without a hit: at the highest dose activity change, negative = growth inhibition, usual class: inhibitors; note: potency is the fitted concentration of half-maximal effect; % is set by controls: 0 for no effect and ±100 for the full control effect; nearly all actives have a fitted effect of over 55% in size
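Cell growth measured by CellTiter-Glo luminescence after a minimum 48 h, 37 C compound exposure with 20 nM CPT in Tdp1-knockout DT40 cells stably expressing hTDP1, seeded 400/well; qHTS titration format.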
SW480 rereplic: induces DNA re-replication in SW480 colon adenocarcinoma cells; AID 624297; SW480 DNA re-replication, Hoechst DNA content imaging, 48 h; 340,000 compounds, 1.8% hits; Potency, µM (titrated, usually from 46.1 µM), for inactives: top-dose re-replication activation, most hits filed as activators; note: potency is the fitted concentration of half-maximal effect; % of control where 0% means no effect; nearly all actives have a fitted effect of over 55% in size
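250 cells/well; 23 nL cpd via pin tool; 48 hr, 37 C, 5% CO2; Hoechst 40 min; imager read of total nuclear intensity, ex 405/em 500-530 nm.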
IL-1B inflam inh: inflammasome signaling inhibition, IL-1 beta readout; THP-1 LPS/ATP IL-1B secretion, AlphaLISA, 16 h; stronger effect = lower value; activity change, % at 57.5 µM; 360,000 compounds, 4.7% hits; in the data active = activity change below about -50%; inconclusive = mostly about -30% to -49%; note: % is set by controls: 0 for no effect and ±100 for the full control effect
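Secreted IL-1B measured by AlphaLISA bead assay after 16 h compound exposure of THP-1 cells; compounds (final up to 57.5 uM) added 1 h before LPS (250 ng/mL) and ATP (1.25 mM) stimulation; lower signal means less secretion.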
Active calls of the source: *; [ ] = remark or other dose. Unless noted, calls come from the whole dose curve; as a rule, active = well fitted curve in the direction sought with a large enough effect; inconclusive = small, poorly fitted or top-dose-only effect, or another doubt; inactive = no such curve, though single readings can be large; an effect the other way counts as inactive or inconclusive.

`Cc1ccc(NC(=O)/C=C/c2ccco2)nc1` gave BCR signal inh inconclusive, MCF10A rerep inconclusive, TDP1 cell noCPT 0.0058µM*, TDP1 cell CPT 0.013µM*, SW480 rereplic inconclusive and IL-1B inflam inh -29.2.
For CC(=O)N1CCN(c2ccc(S(=O)(=O)N3CCOCC3)cc2[N+](=O)[O-])CC1 the results were BCR signal inh 7.1%, MCF10A rerep 4.9%, TDP1 cell noCPT -2.6%, TDP1 cell CPT 2.6%, SW480 rereplic -0.3% and IL-1B inflam inh 7.8.
CCOc1cc(S(=O)(=O)NCc2ccncc2)ccc1Cl was read as BCR signal inh -10.0%, MCF10A rerep 11.6%, TDP1 cell noCPT 0.581µM*, TDP1 cell CPT 0.517µM*, SW480 rereplic -18.5% and IL-1B inflam inh -1.7.
`COc1ccc(N2CCN(C(c3cccs3)C(C)NS(=O)(=O)c3ccccc3)CC2)cc1` (configuration not stated) gave BCR signal inh 0.9%, MCF10A rerep inconclusive, TDP1 cell noCPT 13µM*, TDP1 cell CPT 20.6µM*, SW480 rereplic -4.2% and IL-1B inflam inh -3.6.
Screening COc1cc(C(=O)NCC(c2ccco2)S(=O)(=O)c2cccs2)cc(OC)c1OC (configuration not stated) returned BCR signal inh -13.4%, TDP1 cell noCPT inconclusive and TDP1 cell CPT inconclusive.
CCOc1ccc(C(=O)Oc2ccc(NC(C)=O)cc2)cc1 was read as BCR signal inh 0.1%.
`COc1ccc2[nH]c3c(NCCC4=CCCCC4)ncnc3c2c1` gave BCR signal inh inconclusive, MCF10A rerep 20.6µM*, TDP1 cell noCPT 2.91µM*, TDP1 cell CPT 2.59µM*, SW480 rereplic inconclusive and IL-1B inflam inh -105.1*.
Screening COC(=O)CSc1nc(C)cc(N2CCOCC2)n1 returned BCR signal inh 0.1%, MCF10A rerep 0.3%, TDP1 cell noCPT 17.0%, TDP1 cell CPT 3.1%, SW480 rereplic -3.7% and IL-1B inflam inh 44.0.
COC(=O)[C@@H]1CCCN1C(=O)c1cc(NC(=O)c2ccccc2)cc2ncn(C3CCCC3)c12 was read as TDP1 cell noCPT -23.5% and TDP1 cell CPT -21.5%.
`CCOc1ccc(CCNC(=O)CN2C(=O)NC3(CCCCC3)C2=O)cc1OCC` gave BCR signal inh 0.0%, MCF10A rerep 0.0%, TDP1 cell noCPT 12.3%, TDP1 cell CPT -13.8%, SW480 rereplic -3.5% and IL-1B inflam inh 0.5.
CCCCN(CCCC)S(=O)(=O)c1ccc(C(=O)Nc2nnc(COC)o2)cc1 was read as BCR signal inh 6.6%, MCF10A rerep inconclusive, TDP1 cell noCPT 16.4µM*, TDP1 cell CPT 18.4µM*, SW480 rereplic inconclusive and IL-1B inflam inh 30.1.
O=C1c2sc3nc4ccccc4n3c2C(=O)N1c1ccccc1Cl was read as BCR signal inh inconclusive, MCF10A rerep inconclusive, TDP1 cell noCPT 7.31µM*, TDP1 cell CPT 2.59µM*, SW480 rereplic -2.3%[9.22 µM] and IL-1B inflam inh inconclusive.
COC(=O)COc1ccc(S(=O)(=O)N2CCCCC2)cc1[N+](=O)[O-] was read as BCR signal inh 0.9%, MCF10A rerep -6.6%, TDP1 cell noCPT -12.7%, TDP1 cell CPT 12.1%, SW480 rereplic 1.6% and IL-1B inflam inh -17.5.
For CC1CCCCN1C(=O)CCC(=O)Nc1nnc(C(F)(F)F)s1 (configuration not stated) the results were BCR signal inh 6.0%, MCF10A rerep 23.1µM*, TDP1 cell noCPT -4.5%, TDP1 cell CPT -20.7%, SW480 rereplic inconclusive and IL-1B inflam inh 29.3.
`CCOc1ccccc1NC(=O)COC(=O)c1cnc(C)cn1` gave BCR signal inh -1.1%, MCF10A rerep -5.2%, TDP1 cell noCPT 1.3%, TDP1 cell CPT -1.1%, SW480 rereplic -5.5% and IL-1B inflam inh 4.5.
For Cc1oc2ncnc(N3CCCCC3)c2c1C(=O)Nc1cccc(Cl)c1C the results were TDP1 cell noCPT 14.6µM* and TDP1 cell CPT 16.4µM*.
For CCc1noc(C)c1C(=O)Nc1ccc(C)c(S(=O)(=O)N2CCCCCC2)c1 the results were BCR signal inh -24.7%, MCF10A rerep 10.7%, TDP1 cell noCPT inconclusive, TDP1 cell CPT 16.4µM*, SW480 rereplic 14.2% and IL-1B inflam inh 6.0.
Screening O=C(c1ccc(S(=O)(=O)N2CCOCC2)cc1)N1CCN(c2ccc(F)cc2)CC1 returned BCR signal inh -0.4%, MCF10A rerep 0.1%, TDP1 cell noCPT inconclusive, TDP1 cell CPT -20.4%, SW480 rereplic -3.8% and IL-1B inflam inh -4.4.
For O=C(Cc1csc(NC(=O)c2ccccc2)n1)NO the results were BCR signal inh -8.6%, MCF10A rerep -0.2%, TDP1 cell noCPT -12.5%, TDP1 cell CPT inconclusive, SW480 rereplic 4.2% and IL-1B inflam inh -57.6*.
CCSc1nc2cc(S(=O)(=O)N3CCOCC3)ccc2o1 was read as BCR signal inh -6.2%, MCF10A rerep inconclusive, TDP1 cell noCPT inconclusive, TDP1 cell CPT inconclusive, SW480 rereplic -2.7% and IL-1B inflam inh 6.2.
CC(=O)N/C(=C\c1ccccc1)C(=O)OCc1cccc(S(=O)(=O)N(C)C)c1 was read as BCR signal inh inconclusive, MCF10A rerep -0.2%, TDP1 cell noCPT inconclusive, TDP1 cell CPT 16.4µM*, SW480 rereplic 1.6% and IL-1B inflam inh 5.1.
Screening O=C(O)c1cccc(-c2ccc(/C=N/n3cnc4sc5c(c4c3=O)CCCC5)o2)c1 returned BCR signal inh 8.4%.
Screening O=c1[nH]c(-c2ccc(F)cc2)nc2c1sc(=S)n2-c1ccccc1 returned BCR signal inh 5.8%, MCF10A rerep inconclusive, TDP1 cell noCPT 6.51µM*, TDP1 cell CPT inconclusive, SW480 rereplic -0.3% and IL-1B inflam inh 40.5.
For Cc1ccc(Cl)cc1N1CCN(c2ncnc3onc(-c4ccc(F)cc4)c23)CC1 the results were TDP1 cell noCPT -6.7% and TDP1 cell CPT -0.5%.
For CCC(=O)Nc1cc(NC(=O)CSc2ncc(-c3ccc(F)cc3)n2Cc2ccco2)ccc1C the results were BCR signal inh inconclusive, MCF10A rerep inconclusive, TDP1 cell noCPT 6.2%, TDP1 cell CPT -14.1%, SW480 rereplic 5.6% and IL-1B inflam inh inconclusive.
